This passage reports outcome and AC50 results from PubChem BioAssay (EPA / NIEHS).

Each structure is given as a SMILES string. Active and inactive are the calls of the source. The calls were made as follows: active = hit-call score of the fitted dose curve at least 0.9, where 1 is the maximum; inactive = score below 0.9.

Read-out in this experiment: Early growth response protein 1 (EGR1) transcription factor, EGR1 (gene 1958)
The experiment is described as follows: LTEA_HepaRG_EGR1: Life Technologies and Expression Analysis (LTEA) Assay for Early growth response protein 1 (EGR1) transcription factor using HepaRG (AID 2283490). As to conditions: mRNA level, 48 h; actives raise or lower the signal. On the procedure: LTEA_HepaRG is a cell based, multiplexed-readout assay that uses HepaRG, a human liver cell line, with measurements taken at 48 hours after chemical dosing on a 96-well plate.LTEA_HepaRG_EGR1 is one of 102 assay component(s) measured in the LTEA HepaRG cell culture assay. It is a marker of Cell proliferation, survival, death.Data from the assay component LTEA_HepaRG_EGR1 was analyzed into 1 endpoint. This assay endpoint, LTEA_HepaRG_EGR1, was analyzed with bidirectional fitting relative to DMSO as the negative control and baseline of activity. Using a type of inducible reporter, measures of mRNA induction for gain or loss-of-signal activity can be used to understand regulation of transcription factor activity. To generalize the intended target to other relatable targets, this assay endpoint is annotated to the dna binding intended target family, where the subfamily is zinc finger.
A total of 1060 chemcials from the ToxCast library were tested in eight-point concentration-response experiments. Cell culture and cytotoxicity assays were conducted at Thermo Fisher Scientific's Custom Services facility (Madison, WI). A single lot of human HepaRG cells (Thermo Fisher Scientific, Frederick, MD) was used for the cell culture experiments. 96-well format collagen type I coated plates of human HepaRG cells were prepared using established methods. Briefly, cryopreserved HepaRG cells were thawed, plated at a density of approximately 100,000 cells/well in HepaRG Thaw, Plate, and General Purpose media (HPRG770, Thermo Fisher Scientific), and incubated for 48 hours. 0.5% DMSO was selected as vehicle control to balance the requisite need of DMSO in HepaRG cultures to maintain differentiation (for example, baseline metabolism, proportions of hepatocytes vs. cholangiocytes), while enabling further hepatic receptor pathway activation (for example, PXR and CAR) in response to chemical exposure. 48 hours after plating, the culture medium was replaced with HepaRG Serum-Free Incudtion Media. Cells were exposed to each test chemical in duplicate and maintained in CO2 incubators for another 48 hours. Chemical plates were thawed to room temperature and 200x concentrations of treatment groups were prepared. 8-point conentration-reponse curves were made with the highest exposure at 100 uM, followed by half-log dilutions, all in 0.5% DMSO. Each test plate contained variouse controls, induction positive controls (1mM phenobarbital), cytotoxicity positive controls ([…] aflatoxin B1), vehicle controls (0.5% DMSO), and total lysis controls (0.5% DMSO). Cell morphology images were taken using an Essen IncuCyte FLR automated microscope, with six 96-well plates imaged in about 24 minutes. Images were captured and exported and JPEG files. Spent culture media was transfered to black-well plates for the LDH assay, and remaining media was sorted at -80 C for later use. Cells were treated with RLT buffer and frozen until shipped for gene expression analysis. Total RNA was isolated from the cell suspension in 75 uL of Buffer RLT (Qiagen, Germantown, MD 20874) by Quintiles/Expression Analysis (Durham, NC) using a custom isolation procedure. Total RNA from each plate well was transferred to a preamplification plate. Fluidigm's 96.96 Dynamic ArrayTM (Fluidigm, Amsterdam, the Netherlands) technology was used for gene expression analyses by quantitative reverse transcription polymerase chain reaction (qRT-PCR, performed by Quintiles/Expression Analysis, Durham, NC)89. Standard TaqManTM Assays (Applied Biosystems/ThermoFisher Scientific, Foster City, CA) were used to assess the expression of 93 genes selected based on their selectivity and sensitivity to important hepatic receptors known to be modulated by environmental chemicals; importance in human hepatocyte functionality; and hepatotoxicity. […]
Consider `CCCCCCOCCO`, for which the compound was classed as inactive.
The same measure, in the same setting: as for `FC(F)(F)C(F)(F)C(F)(F)C(F)(F)C(F)(F)C(F)(F)CCI`, the entry is “inactive”; as for `Cc1ccc(C)c(O)c1C`, “inactive”; as for `Nc1ccc(S(=O)(=O)c2ccc(N)cc2)cc1`, “inactive”.
Regarding `CCCCCCCCCCC`, the compound was called inactive.
The same measure, in the same setting: as for `C=CCOC(=O)c1ccccc1C(=O)OCC=C`, the entry is “inactive”; as for `C[C@]12C=CC(=O)C=C1CC[C@@H]1[C@@H]2C(=O)C[C@@]2(C)[C@H]1CC[C@]2(O)C(=O)CO`, “inactive”.
In the case of `CCCCCC(=O)O`, the outcome was inactive.
Regarding `Cc1cc(=O)[nH]c(=S)[nH]1`, the result was inactive.
Same read-out and setting: as for `CC(=O)OCCOCCOCCOC(C)=O`, the entry is “inactive”; as for `CCCCCCC(=O)OCC`, “inactive”.
Same read-out and setting: as for `CCNc1cccc(C)c1`, the entry is “inactive”.
A word on the AC50: it is the concentration at which the activity in the assay is half-maximal. `Nc1ccccc1N`: the AC50 was 30 µM (active).
For `Cc1ccc(C)c(C)c1`, the outcome was inactive.
The same measure, in the same setting: for `CC(=O)Oc1ccccc1C(=O)O` the value was “inactive”; for `Cc1ccc2ncccc2c1`, “inactive”; for `C1CCC(SSC2CCCCC2)CC1`, “inactive”.
The same measure, in the same setting: for `COCCOC[C@H](CC1(C(=O)NC2CCC(C(=O)O)CC2)CCCC1)C(=O)Oc1ccc2c(c1)CCC2` (stereo not given in full) the value was “inactive”; for `C[Si]1(C)O[Si](C)(C)O[Si](C)(C)O[Si](C)(C)O1`, “inactive”.
Turning to `O=c1[nH]cc(F)c(=O)[nH]1`, the half-maximal activity concentration (AC50) is 70.9 µM (active).
As to `CCOC(=O)CCC(=O)OCC`, the compound was called inactive.
Still for that read-out and setting: as for `Cc1c(C(=O)O)c(O)cc2c1C(=O)c1c(O)c([C@@H]3O[C@H](CO)[C@@H](O)[C@H](O)[C@H]3O)c(O)c(O)c1C2=O`, the entry is “inactive”.
In the case of `CCCCC(CC)COC(=O)CC(C(=O)OCC(CC)CCCC)S(=O)(=O)O` (stereo not given), the concentration at half-maximal activity (AC50) is 85.5 µM (active).
As to `CC1=C(/C=C/C(C)=C/C=C/C(C)=C/CO)C(C)(C)CCC1`, the compound was classed as inactive.
The same measure, in the same setting: for `CCCCCCCCCCO` the value was “inactive”; for `CC(=O)C(C)=CC1C(C)=CCCC1(C)C` (stereo not given), “inactive”; for `COc1ccc2c(c1)c(CC(=O)O)c(C)n2C(=O)c1ccc(Cl)cc1`, “inactive”.
The same measure, in the same setting: for `Clc1cc(Cl)c(Cl)cc1Cl` the value was “inactive”.
In the case of `CNCc1cc(F)ccc1Oc1ccc(Cl)c(Cl)c1`, the AC50 was 83 µM (active).
For `CCOC(=O)C(C)(C)Oc1ccc(Cl)cc1`, the call was inactive.
Still for that read-out and setting: as for `CCCCCCCC=O`, the entry is “inactive”.
Same read-out and setting: as for `CCCCCCCCCCCCCCCC`, the entry is “inactive”.
Still for that read-out and setting: for `O=C(O)Cc1ccccc1Nc1c(Cl)cccc1Cl` the value was “inactive”.
As to `c1cc(-c2ccncc2)ccn1`, the result was inactive.
The same measure, in the same setting: for `CCCCCCCCCCCC(=O)OC` the value was “inactive”; for `NC(=O)Cn1c(=O)cc(CCN2CCN(c3nccc4sccc34)CC2)c2ccc(F)cc21`, “inactive”.
With `Cc1ccccc1Cl`, the outcome was inactive.
`COc1cc(-c2nc(NC(=O)c3cc4cc(C)cc(C)c4n3CC(=O)O)sc2CCC2CCCCC2)c(OC)cc1Cl`: the AC50 was 42.2 µM (active).
The same measure, in the same setting: for `CCc1c(C(=O)NN2CCCCC2)nn(-c2ccc(Cl)cc2Cl)c1-c1ccc(Br)cc1` the value was 12.2 µM (active).
Turning to `Cc1cccc(Nc2cc(Cl)nc(SCC(=O)O)n2)c1C`, the compound was classed as inactive.
